# According to PubChem BioAssay AID1851 (National Center for Advancing Translational Sciences (NCATS), 2009):
# The campaign covered roughly 16,000 compounds. About 2,600 (16%) were called active. Roughly 20% stayed inconclusive and do not appear here. These entries were drawn from the full list. Unmarked numbers belong to inactive results. The call rests on the fitted dose curve; in most records, active means well fitted curve in the direction sought with a large enough effect; inconclusive means small, poorly fitted or top-dose-only effect, or effect the other way; inactive means no such curve, though single readings can be large or run the other way.
# Target: Cytochrome P450 2D6 (Homo sapiens) (UniProt P10635)
# Sequence (P10635 whole entry, looked up): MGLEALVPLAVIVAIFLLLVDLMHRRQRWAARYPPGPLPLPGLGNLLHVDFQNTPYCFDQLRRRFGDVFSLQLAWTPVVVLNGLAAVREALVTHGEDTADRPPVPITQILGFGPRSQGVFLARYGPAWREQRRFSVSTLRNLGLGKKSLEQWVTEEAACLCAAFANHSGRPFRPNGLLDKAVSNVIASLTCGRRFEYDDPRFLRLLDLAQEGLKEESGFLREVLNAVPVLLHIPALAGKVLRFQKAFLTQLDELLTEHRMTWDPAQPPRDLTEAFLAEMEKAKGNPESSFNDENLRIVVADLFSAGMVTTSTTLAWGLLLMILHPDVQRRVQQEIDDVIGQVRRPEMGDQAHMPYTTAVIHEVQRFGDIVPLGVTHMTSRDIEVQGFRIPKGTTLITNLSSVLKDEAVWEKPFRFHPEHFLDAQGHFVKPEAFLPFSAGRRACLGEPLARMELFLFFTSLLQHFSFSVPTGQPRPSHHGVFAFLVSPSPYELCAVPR
# Test: Cytochrome panel assay with activity outcomes
# Conditions: recombinant CYP, pro-luciferin dealkylation, luminescence, p450-cyp2d6; series mostly up to 57.1 µM; activity, negative = inhibition: at the top concentration
# On the % scale 0 is the no-effect control and ±100 the full control effect.
SMILES,"activity, negative = inhibition",AC50
C[n+]1ccccc1/C=N\O,–,inactive
Cc1ccc(CS(=O)(=O)CCC(=O)NCc2ccccn2)cc1,2.91%,–
CCCc1nn(-c2ccccc2)c2c1C(c1cccs1)C(C#N)=C(N)O2 (stereo not given),-4.88%,–
Fc1ccc(C(OCCCc2cnc[nH]2)c2ccc(F)cc2)cc1,–,0.631 µM (active)
CC1=C(C(=O)Nc2cccnc2)C(c2cccnc2)n2nc(-c3cccs3)nc2N1 (stereo not given),11.8%,–
CC(C)Oc1ccc(C2CC(=O)NC3=C2C(=O)CCC3)cc1 (stereo not given),-8.75%,–
CCCSc1nnc2n(N)c(=O)c3ccccc3n12,-7.37%,–
CC(C)C(C(=O)O)N1C(=O)/C(=C/C=C/c2ccco2)SC1=S (stereo not given),8.03%,–
COc1cc(/C=C(/C#N)c2nc3ccccc3[nH]2)ccc1OCC(=O)Nc1ccccc1C,-16.6%,–
C[C@@]12C=CC(=O)C=C1CC[C@@H]1[C@@H]2[C@H](O)C[C@]2(C)[C@@H]1CC[C@]2(O)C(=O)CO,-2.91% [at 25.6 µM],–
CCOC(=O)c1cnn(-c2nc(-c3ccc(F)cc3)cs2)c1C(F)(F)F,-14.3%,–
CC(=O)c1cc(NC(=O)c2cccc(C(F)(F)F)c2)c(=O)oc1/C=C/N(C)C,-1.04%,–
C[C@@]12CCC(=O)C=C1CC[C@H]1[C@H]3CC[C@](O)(C(=O)CO)[C@]3(C)CC(=O)[C@@H]12,-2.72% [at 25.6 µM],–
Cc1nc(-c2cccc(NC(=O)c3cc4cc(Br)ccc4oc3=O)c2)cs1,26.4%,–
CC(=O)Nc1sc2c(c1CN1CCN(C)CC1)CCCC2,–,12.6 µM (active)
O=C(NCc1ccccc1)C(c1ccc(F)cc1)N(Cc1ccco1)C(=O)c1ccccn1 (stereo not given),-23.4%,–
COc1ccc(Nc2ncc3nc(-c4cccs4)c(=O)n(Cc4cccc(OC)c4)c3n2)cc1,4.4%,–
COc1cccc(-c2nc(NCCN3CCOCC3)c3ccccc3n2)c1,–,12.6 µM (active)
COC(=O)C[C@@H]1O[C@H]1[C@H](C)[C@@H](OC)C(C)C,5.88% [at 11.4 µM],–
Cc1ccc(C(=O)NC(=S)Nc2ccc(S(=O)(=O)N3CCN(C)CC3)cc2)cc1,-15.3%,–
Cc1cc(C)nc(NC(=O)c2cccc([N+](=O)[O-])c2C)n1,-26%,–
Cn1c(N/N=C/c2c[nH]c3ccccc23)nc2ccccc21,–,7.94 µM (active)
CC(C)c1ccc(/C(C(=O)O)=C(\O)C(=O)O)cc1,0.432% [at 11.4 µM],–
COc1cccc(-c2nc(N(C)C)c3ccccc3n2)c1,–,12.6 µM (active)
CC(C)c1ccc(N(C(=O)C(F)(F)F)C(C(=O)NC2CCCCC2)c2ccncc2)cc1 (stereo not given),22.5%,–

SMILES,"activity, negative = inhibition",AC50
OC[C@H]1NC[C@@H](O)[C@@H](O)[C@H]1O,-17.5%,–
CCC1(C)Nc2ccccc2C(=O)N1O (stereo not given),18.2%,–
Cc1nn(CC(=O)NCCN2CCOCC2)c(C)c1[N+](=O)[O-],0.91%,–
N=C(N)[C@H](N=Nc1ccccc1)C(N)=O,4.09% [at 11.4 µM],–
O=C(CCn1nc(-c2ccc(Cl)cc2)ccc1=O)N1CCOCC1,-10.2%,–
Cc1nc(NS(=O)(=O)c2ccccc2C)c2c3c(sc2n1)CCC3,-4.47%,–
Cc1cc(O)c(/C=N/Nc2cccc(Cl)c2)c(=O)o1,–,0.158 µM (active)
CN(C)C(=O)c1ccc(-c2cncnc2Nc2ccccc2)cc1,-2.66%,–
CCC(=O)NC(Nc1sc2c(c1C(=O)OC)CCCC2)(C(F)(F)F)C(F)(F)F,2.09%,–
CCOC(=O)N1CCC(NS(=O)(=O)c2ccc3c(c2)C(C)(C)C(=O)N3C)CC1,27.5%,–
CC(C)OCCCN1CN(S(=O)(=O)c2cccc(Cl)c2)c2nc3ccccc3nc21,-18.4%,–
CCCCCCN(CCCCCC)C(=O)Cc1c(-c2ccc(F)cc2)[nH]c2ccccc12,-3.8%,–
Cn1c(=O)[nH]c(=O)c2c1nc(CN1CCOCC1)n2Cc1ccccc1,6.42%,–
O=C1CC(=Nc2ccccc2)NN1c1ccccc1,-10.4%,–
COCCn1c(=O)c(CCc2ccccc2)nc2cnc(Oc3cccc(Cl)c3)nc21,-6.18%,–
O=C(CSc1c[nH]c2ccccc12)N1CCOCC1,-28.8%,–
CCOc1cc(CNCCc2ccc(S(N)(=O)=O)cc2)cc(Cl)c1OCc1ccccc1,–,0.355 µM (active)
Clc1ccc(C(c2nnnn2C2CCCC2)N2CCN(Cc3ccncc3)CC2)cc1 (stereo not given),–,1.26 µM (active)
Cc1cc2c(cc1C)-c1nnc(-c3ccc4ccccc4n3)n1C(C)(C)C2,15.6%,–
Cc1ccccc1OC/C(O)=C(\C#N)c1nc2ccccc2[nH]1,12.1%,–
c1coc(CN2CCN(C(c3cccs3)c3nnnn3C3CCCC3)CC2)c1 (stereo not given),–,1.26 µM (active)
CC1=CC=CN2CC(O)CN=C12 (stereo not given),-7.33%,–
COc1ccc(-n2c(=O)c(-c3ccc(Cl)cc3)nc3cnc(N4CCOCC4)nc32)cc1,-14.9%,–
CCN(CC)CCOC(=O)C(c1ccccc1)c1ccccc1,–,5.01 µM (active)
CCn1c(C)cc(/C=C2\SC(=O)N(CC(=O)Nc3ccc(C)c(C)c3)C2=O)c1C,1.47%,–

SMILES,"activity, negative = inhibition",AC50
COC(=O)C/C=C\[C@@H](C)[C@@H](/C=N\O[C@@H](C)CN1CCCCc2nc(C)c(C)cc21)NS(=O)(=O)c1ccc(C)cc1,2.33% [at 11.4 µM],–
O=CN1CCN(C[C@H](O)CN2CCCCC2)CC1,9.19% [at 11.4 µM],–
C=CCn1c(SCC(=O)Nc2c(C)n(C)n(-c3ccccc3)c2=O)nc2sc(C)c(-c3ccccc3)c2c1=O,-3.94%,–
O=C(O)CCC/C=C\C[C@@H]1CO[C@H](C(F)(F)F)O[C@@H]1c1ccccc1O,-5.14%,–
O=C(c1ccc2c(c1)N(Cc1ccccc1)C(=O)CS2)N1CCOCC1,-12.1%,–
CCn1c(SCC(=O)Nc2nc3ccc(C)cc3s2)nc2c(c1=O)SC(C)C2 (stereo not given),-15.7%,–
COc1ccccc1CN1CCCC2(CCN(C(=O)c3cnccn3)CC2)C1,–,3.98 µM (active)
CCOC(=O)c1cc(NC(=O)c2ccc(OC)cc2)c(=O)oc1-c1ccccc1,-16.4%,–
C=CCC(NCc1ccco1)c1ccc(OC)cc1 (stereo not given),–,5.01 µM (active)
Cn1cc(-c2nc3cncnc3n(Cc3ccccc3Cl)c2=O)c2ccccc21,0.741%,–
O=C(c1cc(C(F)(F)F)cc(C(F)(F)F)c1)N1CCC[C@@]2(CCN(c3ncccn3)C2)C1,–,inactive
CS(=O)c1ccccc1-c1nc(-c2cc(C(F)(F)F)cc(C(F)(F)F)c2)no1 (stereo not given),-17%,–
CCS(=O)(=O)N1CCC(C(=O)NCc2cccnc2)CC1,-6.02%,–
CN(C)c1ncc2nc(-c3cccs3)c(=O)n(Cc3cccs3)c2n1,2.06%,–
CC1(C)Cc2ccccc2C(N/N=C/c2cccc(F)c2)=N1,–,11.2 µM (active)
C[C@H](Nc1ncnc2sc3c(c12)CCC3)C(=O)O,0.707%,–
COC(=O)c1sccc1NC(=O)c1cc(-c2ccc(C)cc2)nc2ccccc12,-8.26%,–
O=C(Nc1ccc2nc(SCc3ccc(Cl)cc3)sc2c1)c1ccccc1C(=O)N1CCOCC1,-22.4%,–
O=C(CSc1nc2ccccc2[nH]1)Nc1c(F)cccc1F,-12.7%,–
O=C(NCC1COc2ccccc2O1)C1C2C=CC3(CN(Cc4cccs4)C(=O)C13)O2 (stereo not given),–,14.1 µM (active)
CC(=O)NCCC(=O)Nc1sc2c(c1-c1nc3ccccc3[nH]1)CCCC2,-28.3%,–
COc1ccc(C(=O)/C=C(/C)N(C)C)cc1,0.83%,–
Nc1ccc2[nH]cc(CCC(=O)O)c2c1,5.9% [at 11.4 µM],–
O=C(CP(=O)(c1ccccc1)c1ccccc1)Nn1cnnc1,24%,–
O=C(CNC(=O)c1ccc([N+](=O)[O-])cc1)c1ccccc1,3.96%,–

SMILES,"activity, negative = inhibition",AC50
COC(=O)CSc1nc(C)cc(C(F)(F)F)c1C#N,15.4%,–
CC(=O)OC[C@@H]1O[C@H](CCON=C(C)C)C=C[C@@H]1OC(C)=O,-4.81% [at 11.4 µM],–
O=S(=O)(c1cccc2c(I)cccc12)N1CCCNCC1,–,10 µM (active)
N#CCSc1nc2cc(C(=O)N3CCCC3)ccc2c(=O)n1Cc1ccccc1,-16.5%,–
FC(F)(F)c1ccccc1-c1ccc2ncnc(NCc3cccnc3)c2c1,–,1.58 µM (active)
CN(C)c1ccc(-c2cc(NCc3cccnc3)ncn2)cc1,-15.4%,–
O=C(Nc1ccccc1)N1CCCC2(CCN(C(=O)c3ccco3)CC2)C1,-3.4%,–
CCOC(=O)N1CCN(C(=O)C(C)SCc2ccccc2)CC1 (stereo not given),-25.5%,–
Cc1ccc2ncc([N+](=O)[O-])n2c1,0.899%,–
O=c1ccc(Oc2nc(N3CCOCC3)nc(N3CCOCC3)n2)n[nH]1,14.7%,–
CCC(=S)/C=C1\Sc2ccc3ccccc3c2N1CCCS(=O)(=O)O,17.6%,–
Nc1cc(Cl)ccc1Oc1ccc(Cl)cc1,–,15.8 µM (active)
CCCC(=O)Nc1cccc(Oc2nc(C)cc(C)c2C#N)c1,-2.28%,–
O=C(O)[C@@H]1CCCNC1,5.9% [at 25.6 µM],–
O=C(c1ccc(Cl)cc1)N1CCN(C(=O)c2ccco2)CC1,7.09%,–
Cc1cnc(CNc2ccnc(-c3ccccc3C)n2)cn1,-8.97%,–
COc1cc(C)c(Br)cc1S(=O)(=O)NCc1ccccc1,-0.946%,–
O=C(c1ccc(C(F)(F)F)cc1)c1c[nH]c(C(=O)NCCCn2ccnc2)c1,–,2.51 µM (active)
Nc1nonc1-c1nc2ccccc2n1Cc1ccc(F)cc1Cl,0.412%,–
Cc1cc(=O)[nH]c2c1c(C)nn2C1CCOC(C)(C)C1 (stereo not given),-7.73%,–
COc1cccc(Cn2nnc3c(=O)[nH]c(C4CCCN(C(=O)c5ccccc5Cl)C4)nc32)c1 (stereo not given),–,15.8 µM (active)
CO[C@@H](C(C)C)[C@@H](C)[C@@H]1OC(=O)C[C@@H]1O,-14.8% [at 11.4 µM],–
O=P(O)(O)O[C@@H]1O[C@H](CO)[C@@H](O)[C@H](O)[C@@H]1O,9.85% [at 11.4 µM],–
COc1ccc(-n2c(=O)c(C)nc3cnc(N4CCOCC4)nc32)cc1,-1.02%,–
CC(C)CC1NC(=S)N(C2CCCCC2)C1=O (stereo not given),4.01%,–
